Test results reported in PubChem BioAssay (NCI).
Compounds without any hit were thinned out: in the full panel of roughly 83,000, 20% have a hit.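 Negative percent growth values reflect cell death: -40 means 40% of the cells present at the start died, and -100 means all died.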 Values without a mark were called inactive. The source made the active and inactive calls. How the source made its calls: active means growth percent below 10; inactive means the rest.

What follows are compounds tested on MDA-MB-468 breast (assay: NCI-60 one-dose screen, 48 h (100 = growth as untreated, 0 = no growth, -100 = all killed)). Conditions: 10 µM unless noted.

| SMILES | growth |
| --- | --- |
| Cc1cnc(Nc2ccc(N3CCN(C)CC3)cc2)nc1Nc1ccc(Cl)c(NS(=O)(=O)C(C)(C)C)c1 | 14.9% |
| COc1ccc(/C=C(/C(=O)N2CCN(c3ccccc3)CC2)c2cc(OC)c(OC)c(OC)c2)cc1N | 11.7% |
| CC[C@]12CN3CCc4c([nH]c5ccccc45)[C@@](C(=O)OC)(c4cc5c(cc4OC)N(C)[C@H]4[C@@](O)(C(=O)OC)[C@H](OC(C)=O)[C@]6(CC)C=CCN7CC[C@]54[C@@H]76)CC(C3)[C@H]1O2 (stereo not given in full) | -12.7% (active) |
| O=C(NCCCNc1cc(-c2cn(-c3ccccc3)nc2-c2cccc(O)c2)ccn1)c1ccccc1 | -61% (active) |
| COc1ccc(/C=N/NC(=O)Cn2nnc3ccccc32)cc1 | 103% |
